Screens as filed in PubChem BioAssay.
SARS PLpro yeast – inhibitors of SARS-CoV papain-like protease in yeast; S. cerevisiae expressing SARS-CoV PLpro, growth rescue; Potency, µM (highest dose often 32.9 µM), without a hit: at the highest dose activity, positive = growth rescue, usual class: activators; hit rate 0.19% among 330,000; also: potency is read from the fitted curve at half-maximal effect; 0% is about no effect; nearly all actives have a fitted effect of over 55% in size
NS1 inh – inhibitors of influenza NS1 protein function; Potency, µM (top dose mostly 46.1 µM), for the others: top-dose activity, positive = more growth; hit rate 0.4% among 270,000; also: potency is read from the fitted curve at half-maximal effect; actives are rising curves; nearly all actives have a fitted effect of over 50% in size
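S. cerevisiae expressing influenza A NS1, grown in glucose, washed, then diluted 1:100 into pH 6.0 -URA galactose medium with 23 nl compound. Growth recovery read as OD600; NS1-free strain serves as control.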
Pf growth 96h – inhibits malaria parasite growth, 96 h | hit rate 6.9% among 320,000 | P. falciparum luciferase reporter growth, 96 h | AID 504834 | Potency, µM (doses to about 28.7 µM), without a hit: at the top dose activity change, negative = inhibition, most hits filed as inhibitors; active = well fitted inhibition curve with a large enough effect; inconclusive = small, poorly fitted or top-dose-only effect, or another doubt; inactive = no such curve, though single readings can be large or run the other way; also: potency is read from the fitted curve at half-maximal effect; % is scaled to controls: 0 for no effect and ±100 for the full control effect
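Parasite growth measured via integrated firefly luciferase reporter in P. falciparum. Infected erythrocytes at 2% hematocrit, 0.05% parasitemia final were treated 96 hours at 37 C under 5% CO2, and luminescence was read.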
Pf growth 48h – P. falciparum growth inhibition at 48 hours (one generation). P. falciparum luciferase growth in erythrocytes, 48 h. Potency, µM (series often up to 28.7 µM), for inactives: top-dose activity change, negative = inhibition, most hits filed as inhibitors. hit rate 5.9% among 310,000; active = well fitted inhibition curve with a large enough effect; inconclusive = small, poorly fitted or top-dose-only effect, or another doubt; inactive = no such curve, though single readings can be large or run the other way; also: potency is read from the fitted curve at half-maximal effect; % is scaled to controls: 0 for no effect and ±100 for the full control effect
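Parasite viability was followed by luminescence of a genomically integrated firefly luciferase. Cultures held 0.1% parasitemia at 2% hematocrit (final), incubated under 5% CO2 at 37 C.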
Shiga toxin inh – inhibitors of Shiga toxin in Vero cells; inhibition, % at 38.7 µM; Vero cells, Shiga toxin protein synthesis inhibition reporter; hit rate 9.2% among 290,000; AID 2315; in the data active = inhibition mostly above about 28%, no sharp cut-off; inactive = mostly below about 43%; also: 0% is about no effect
Cycloheximide cs – counter-screen hit for Shiga toxin inhibitors, cycloheximide; AID 2314; max response, %; cell reporter, cycloheximide protein synthesis inhibition counterscreen; hit rate 12% among 300,000; in the data active = max response mostly above about 13%, no sharp cut-off; inactive = mostly below about 14%; also: read at 38.3 µM for the half of the compounds with a filed dose; 0% is about no effect
* = called active by the depositor; [ ] = dose if it differs, or a comment. The list is not random: actives were taken first. Their share in the collection is about 21%. Unless noted, calls follow the shape of the full dose curve.

O=C(N/N=C(\c1ccccc1)c1ccccn1)c1cccc([N+](=O)[O-])c1 was read as SARS PLpro yeast -19.6%, Pf growth 96h inconclusive, Pf growth 48h inconclusive, Shiga toxin inh -4.5 and Cycloheximide cs 4.9.
Screening CC1(c2ccccc2Cl)NC(=O)N(CC(=O)c2ccc3c(c2)OCO3)C1=O (stereo not drawn) returned SARS PLpro yeast -0.8%, Pf growth 96h 2.2% and Pf growth 48h inconclusive.
For Cc1ccc(-c2cn3nc(C)c(C)nc3n2)cc1 the results were SARS PLpro yeast -2.1%, NS1 inh -4.7%, Pf growth 96h inconclusive, Pf growth 48h -1.7%, Shiga toxin inh 31.9* and Cycloheximide cs 23.8*.
`O=C(c1cc(Cl)ccc1O)N1CCN(S(=O)(=O)c2cccs2)CC1` gave SARS PLpro yeast -0.1%, Pf growth 96h 1.5% and Pf growth 48h inconclusive.
For C/C(N)=C(/C#N)C(=O)CSc1nn(-c2ccc(Cl)cc2)c(=S)s1 the results were SARS PLpro yeast -32.9%, Pf growth 96h inconclusive, Pf growth 48h inconclusive, Shiga toxin inh 72.1* and Cycloheximide cs 47.3*.
For COc1cc(C(=O)Nc2ccccn2)cc(OC)c1OC the results were SARS PLpro yeast -1.0%, NS1 inh 1.7%, Pf growth 96h 10.7%[5.75 µM], Pf growth 48h 4.3%, Shiga toxin inh -5.2 and Cycloheximide cs -4.3.
`Cc1cc(/C=N/n2cnnc2)c(C)n1-c1ccc(OCc2ccccc2F)cc1` gave SARS PLpro yeast -28.1%, NS1 inh -97.3%, Pf growth 96h 17.9%, Pf growth 48h inconclusive, Shiga toxin inh 24.9 and Cycloheximide cs 25.8*.
`O=C1C=C(c2ccc3c(c2)oc2ccccc23)C[C@@H](c2ccc3c(c2)OCO3)C1` gave SARS PLpro yeast 0.0%, Pf growth 96h inconclusive and Pf growth 48h -4.9%.
Screening Cc1ccc(CN(C)c2ccc(S(=O)(=O)N3CCCC3)cn2)cc1 returned SARS PLpro yeast -4.9%.
O=C(COc1ccc2ccc(=O)oc2c1)Nc1ccc(CCO)cc1 was read as SARS PLpro yeast 7.1%, NS1 inh 1.7%, Pf growth 96h -2.0%, Pf growth 48h 15.5%, Shiga toxin inh 32.5 and Cycloheximide cs -1.7.
Screening COC(=O)c1sc(N)c(C(=O)OC)c1Cn1ncc(Cl)c(Cl)c1=O returned SARS PLpro yeast 10.7%, NS1 inh 1.8%, Pf growth 96h 8.28µM*, Pf growth 48h 13.1µM*, Shiga toxin inh 14.2 and Cycloheximide cs 3.1.
`COc1ccc(OC)c(/C(O)=C/C(=O)C(=O)Nc2ccccc2OC)c1` gave SARS PLpro yeast 12.9%, NS1 inh 28.2%, Pf growth 96h 14.7µM*, Shiga toxin inh 26.5 and Cycloheximide cs 2.0.
Screening Cc1cccc(NC(=O)CN2CCN(C(=O)c3oc4c(Cl)cccc4c3C)CC2)c1C returned SARS PLpro yeast -0.7%, Pf growth 96h inconclusive and Pf growth 48h inconclusive.
Cc1cccc(-n2cc(-c3ccc([N+](=O)[O-])cc3)[nH]c2=S)c1 was read as SARS PLpro yeast -1.4%, NS1 inh 17.8%, Pf growth 96h 7.9%, Pf growth 48h 40.6%, Shiga toxin inh 104.7* and Cycloheximide cs 24.1*.
For O=C(Nc1ccc([N+](=O)[O-])cc1)Nc1ccc(N2CCOCC2)c2nonc12 the results were SARS PLpro yeast 4.2%, Pf growth 96h 0.0%, Pf growth 48h inconclusive, Shiga toxin inh -15.3 and Cycloheximide cs -9.6.
For C/C(=N\Nc1nncc2ccccc12)c1cccc(OC(F)F)c1 the results were SARS PLpro yeast -5.7%, NS1 inh -15.7%, Pf growth 96h 287.6%, Pf growth 48h 139.6%, Shiga toxin inh 65.4* and Cycloheximide cs 20.4*.
Screening CC(=O)NC(C)Cc1ccccc1 (stereo not drawn) returned SARS PLpro yeast 16.7%, NS1 inh 8.2%, Pf growth 96h 49.3%, Shiga toxin inh 14.4 and Cycloheximide cs -2.4.
For CCN[C@H]1CN(CCCOC)S(=O)(=O)c2sc(S(N)(=O)=O)cc21 the results were SARS PLpro yeast 6.3%, Pf growth 96h 47.7% and Pf growth 48h -29.9%.
For COc1cccc(/C=N/NC(=O)c2[nH]nc3c2CCc2ccccc2-3)c1 the results were SARS PLpro yeast -2.1%, NS1 inh -6.2%, Pf growth 96h -20.4%, Pf growth 48h -25.2%, Shiga toxin inh -7.8 and Cycloheximide cs -2.5.
Screening COc1ccc(CC(=O)OCC(=O)NCCc2ccccc2)cc1OC returned SARS PLpro yeast 11.2%, NS1 inh -0.3%, Pf growth 96h inconclusive, Pf growth 48h -0.1%, Shiga toxin inh -10.0 and Cycloheximide cs -3.4.
Screening O=C(NCc1cccnc1)Nc1ccccc1 returned SARS PLpro yeast -0.4%, NS1 inh 1.1%, Pf growth 96h -17.6%, Pf growth 48h 18.4%, Shiga toxin inh 5.0 and Cycloheximide cs 5.1.
CCN(CC1CCCN(CCc2cccc(F)c2)C1)C(=O)c1cc(C)oc1C (stereo not drawn) was read as SARS PLpro yeast 1.5%, NS1 inh 12.8%, Pf growth 96h 5.22µM*, Pf growth 48h inconclusive, Shiga toxin inh 10.2 and Cycloheximide cs -6.6.
`COc1cc(C2C3=C(CC(C)(C)CC3=O)Nc3ccccc3N2C(C)=O)cc(OC)c1OC` (stereo not drawn) gave SARS PLpro yeast 2.2%, NS1 inh 3.2%, Pf growth 96h 0.0%, Pf growth 48h 25.7%, Shiga toxin inh 7.4 and Cycloheximide cs 1.2.
Screening CN(CCOC(=O)c1ccc2c(c1)OCO2)C(C)(C)C returned SARS PLpro yeast 2.0%, Pf growth 96h 15.8%, Pf growth 48h -12.4%, Shiga toxin inh 14.6 and Cycloheximide cs 7.2.
Cc1cccc(C2=N[C@@H](Cc3ccccc3)CO2)c1 was read as Shiga toxin inh active and Cycloheximide cs 49.0*.
`Nc1c(N(Cc2ccco2)C(=O)COc2ccccc2F)c(=O)[nH]c(=O)n1Cc1ccccc1` gave SARS PLpro yeast 0.1%, Pf growth 96h -9.5% and Pf growth 48h inconclusive.
`O=C(COc1ccccc1)n1nc(-c2ccc(Cl)cc2)nc1NCc1ccco1` gave SARS PLpro yeast 8.0%, NS1 inh -5.0%, Pf growth 96h 35.4%, Pf growth 48h 93.7%, Shiga toxin inh 26.2* and Cycloheximide cs 48.3*.
Screening Cc1ccc2cc(CCNC(=O)c3ccc(C)c([N+](=O)[O-])c3)c(=O)[nH]c2c1 returned SARS PLpro yeast 0.6%, NS1 inh 9.3%, Pf growth 96h 4.65µM*, Pf growth 48h inconclusive, Shiga toxin inh -5.3 and Cycloheximide cs 0.7.
